# Assay results taken from PubChem BioAssay.
# Calls of active or inactive are those of the source.
# Columns and labels:
# [1] = test system: Plasmodium falciparum Sir2 (PF13_0152, Sir2A); assay: Plasmodium falciparum Sir2A binding compounds – biochemical, small-molecule microarray, 635 nm fluorescence, primary screen (AID 1098); conditions: fluorescence 635 nm, higher = more signal;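 also: score merges spot fluorescence intensity with its signal-to-noise ratio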
# [2] = probe aDKK1 binding to arrayed compounds – biochemical, biotinylated probe, 635/667 nm fluorescence, primary screen (AID 1099); conditions: small-molecule microarray, higher = more signal;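 also: score merges 667nm spot fluorescence with signal to noise across triplicate slides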
# [3] = probe aCHRDL2 binding to arrayed compounds – biochemical, biotinylated probe, 635/667 nm fluorescence, primary screen (AID 1100); conditions: small-molecule microarray, higher = more signal
# [4] = change in splice reporter luminescence, either direction, cell-based, HEK293, spliceosome inhibition project, primary screen (AID 1101); conditions: HEK293 splicing luciferase reporter, 24 h, higher = more signal, called active from +8 up or from −8 down;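 also: HEK293 cells carrying a splicing-competent luciferase reporter gene; test concentration not given here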
# [5] = target: Fibroblast growth factor 10 (Homo sapiens) (UniProt O15520); assay: compounds binding fibroblast growth factor 10 – biochemical, small-molecule microarray, 635 nm fluorescence, primary screen (AID 1102); conditions: FGF10 binding, fluorescence 635 nm, higher = more signal
# Fibroblast growth factor 10 (Homo sapiens), sequence (O15520 whole entry, looked up): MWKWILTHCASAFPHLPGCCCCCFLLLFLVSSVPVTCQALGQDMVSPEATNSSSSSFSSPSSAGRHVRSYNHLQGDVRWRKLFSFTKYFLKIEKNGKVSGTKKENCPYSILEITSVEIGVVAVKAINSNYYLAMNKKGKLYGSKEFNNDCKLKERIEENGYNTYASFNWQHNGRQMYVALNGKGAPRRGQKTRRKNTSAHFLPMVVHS
# [6] = test system: glycogen synthase kinase-3 (GSK3A per assay name; protocol says GSK3B); assay: compounds binding glycogen synthase kinase-3 – biochemical, small-molecule microarray, 635 nm fluorescence, GSK3A, primary screen (AID 1103); conditions: fluorescence 635 nm, higher = more signal; also: the record names both GSK3A and GSK3B
# [7] = target: Epidermal growth factor receptor (Homo sapiens) (UniProt P00533); assay: compounds binding epidermal growth factor receptor – biochemical, small-molecule microarray, 635 nm fluorescence, primary screen (AID 1104); conditions: EGFR binding, higher = more signal;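 also: score merges 667 nm emission intensity with spot signal to noise over triplicate slides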
# Epidermal growth factor receptor (Homo sapiens), sequence (P00533 whole entry, looked up): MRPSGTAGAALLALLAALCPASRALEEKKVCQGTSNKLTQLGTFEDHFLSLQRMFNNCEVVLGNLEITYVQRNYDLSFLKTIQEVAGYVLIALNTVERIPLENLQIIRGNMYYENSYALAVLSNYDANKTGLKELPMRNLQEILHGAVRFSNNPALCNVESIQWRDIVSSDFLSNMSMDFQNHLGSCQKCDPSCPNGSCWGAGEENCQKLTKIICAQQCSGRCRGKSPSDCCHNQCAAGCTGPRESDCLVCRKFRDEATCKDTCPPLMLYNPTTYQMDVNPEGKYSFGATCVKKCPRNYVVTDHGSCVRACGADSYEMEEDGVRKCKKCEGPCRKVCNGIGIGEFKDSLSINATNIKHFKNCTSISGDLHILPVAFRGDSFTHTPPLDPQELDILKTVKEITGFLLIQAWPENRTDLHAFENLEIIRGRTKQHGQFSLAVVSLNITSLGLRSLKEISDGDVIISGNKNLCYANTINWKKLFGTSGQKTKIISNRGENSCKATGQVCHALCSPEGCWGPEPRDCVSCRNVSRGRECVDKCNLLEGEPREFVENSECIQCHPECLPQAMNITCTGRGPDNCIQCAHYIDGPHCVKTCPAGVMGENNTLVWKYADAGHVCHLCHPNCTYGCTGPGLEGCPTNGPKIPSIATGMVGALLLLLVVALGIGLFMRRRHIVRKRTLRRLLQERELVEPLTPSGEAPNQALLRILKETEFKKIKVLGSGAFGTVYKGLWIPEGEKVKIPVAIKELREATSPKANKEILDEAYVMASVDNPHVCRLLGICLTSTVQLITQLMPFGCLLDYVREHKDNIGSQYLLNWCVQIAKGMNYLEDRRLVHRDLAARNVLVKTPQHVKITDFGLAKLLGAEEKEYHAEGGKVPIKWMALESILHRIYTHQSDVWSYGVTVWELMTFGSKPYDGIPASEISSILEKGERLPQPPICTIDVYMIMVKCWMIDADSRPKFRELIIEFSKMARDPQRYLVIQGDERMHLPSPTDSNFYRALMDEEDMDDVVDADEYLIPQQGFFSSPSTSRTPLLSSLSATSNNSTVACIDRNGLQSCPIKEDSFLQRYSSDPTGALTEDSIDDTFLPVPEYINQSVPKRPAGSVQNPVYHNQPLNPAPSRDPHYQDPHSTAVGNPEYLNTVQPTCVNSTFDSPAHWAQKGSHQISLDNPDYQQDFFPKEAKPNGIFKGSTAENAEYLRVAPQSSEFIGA
# [8] = target: Follistatin-related protein 3 (Homo sapiens) (UniProt O95633); assay: compounds binding follistatin-related protein 3 – biochemical, small-molecule microarray, 635 nm fluorescence, primary screen (AID 1105); conditions: FSTL3 binding, higher = more signal;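 also: score merges emission near 667 nm and signal to noise per printed spot across three slides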
# Follistatin-related protein 3 (Homo sapiens), sequence (O95633 whole entry, looked up): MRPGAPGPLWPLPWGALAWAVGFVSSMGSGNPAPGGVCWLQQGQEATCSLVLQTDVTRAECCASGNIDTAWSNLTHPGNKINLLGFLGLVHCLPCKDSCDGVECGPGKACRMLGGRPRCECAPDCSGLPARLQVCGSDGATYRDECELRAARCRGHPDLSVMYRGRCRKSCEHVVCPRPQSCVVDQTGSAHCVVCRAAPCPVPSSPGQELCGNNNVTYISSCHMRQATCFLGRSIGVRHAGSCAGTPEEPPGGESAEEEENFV
# [9] = target: Dickkopf-related protein 1 (Homo sapiens) (UniProt O94907); assay: small molecules binding DKK1 protein – biochemical, small-molecule microarray, 635 nm fluorescence scan, primary screen (AID 1106); conditions: higher = more signal;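 also: score merges emission near 667 nm with signal to noise over three replicate slides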
# Dickkopf-related protein 1 (Homo sapiens), sequence (O94907 whole entry, looked up): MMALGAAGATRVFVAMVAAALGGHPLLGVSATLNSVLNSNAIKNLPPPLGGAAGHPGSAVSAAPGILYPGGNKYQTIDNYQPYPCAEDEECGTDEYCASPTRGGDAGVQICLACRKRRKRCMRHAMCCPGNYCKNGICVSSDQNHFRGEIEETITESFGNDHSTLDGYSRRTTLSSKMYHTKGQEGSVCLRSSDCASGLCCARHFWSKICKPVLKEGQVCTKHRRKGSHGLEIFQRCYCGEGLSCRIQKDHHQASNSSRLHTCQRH
# [10] = test system: Inhibin beta A chain (activin A); assay: small molecules binding activin A – biochemical, small-molecule microarray, 635 nm fluorescence scan, primary screen (AID 1107); conditions: INHBA, higher = more signal;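 also: mouse activin A protein probed at 4.33 µg/mL on printed slides; score merges bound-protein fluorescence near 667 nm with spot signal-to-noise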
# [11] = test system: Human papillomavirus type 1a protein E7 (residues 44-93); assay: small molecules binding HPV E7 44-93 – biochemical, small-molecule microarray, residues 44-93, 635 nm fluorescence, primary screen (AID 1108); conditions: fluorescence 635 nm, higher = more signal;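 also: E7 fragment applied at 1 µg/mL in TBST for 1 h at 4 C; score combines spot fluorescence with its signal to noise ratio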
# [12] = hepatitis C replication reporter changes, two-sided – Huh7 cells, luciferase reporter, HCV replication inhibitor project, primary screen (AID 1109); conditions: Huh7 HCV replicon luciferase reporter, 48 h; higher = more signal;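 also: huh7 hepatoma cells harbouring a luciferase neomycin HCV replicon reporter; luciferase luminescence as measure of HCV replicon replication; test concentration not given here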
# [13] = target: Left-right determination factor 2 (Homo sapiens) (UniProt O00292); assay: small molecules binding LEFTY2 protein – biochemical, small-molecule microarray, 635 nm fluorescence scan, primary screen (AID 1110); conditions: higher = more signal
# Left-right determination factor 2 (Homo sapiens), sequence (O00292 whole entry, looked up): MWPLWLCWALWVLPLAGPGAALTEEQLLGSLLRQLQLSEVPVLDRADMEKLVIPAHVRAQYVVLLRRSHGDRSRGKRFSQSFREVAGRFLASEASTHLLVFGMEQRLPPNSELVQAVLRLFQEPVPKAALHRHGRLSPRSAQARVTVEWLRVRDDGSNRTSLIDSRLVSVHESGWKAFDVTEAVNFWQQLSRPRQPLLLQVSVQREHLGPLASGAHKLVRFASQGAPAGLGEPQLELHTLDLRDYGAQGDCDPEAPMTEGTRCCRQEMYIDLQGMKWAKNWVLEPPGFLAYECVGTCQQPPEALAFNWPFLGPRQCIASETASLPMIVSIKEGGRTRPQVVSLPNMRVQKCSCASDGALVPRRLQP
# [14] = target: Calmodulin-1 (Homo sapiens) (UniProt P0DP23); assay: small molecules binding calmodulin-1 with EGTA – biochemical, small-molecule microarray, Cy5-labelled CALM1, profiling panel (AID 1111); conditions: Cy5-CALM1 binding fluorescence, higher = more signal;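 also: labelled calmodulin applied in Tris saline Tween buffer holding calcium plus EGTA and DTT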
# [15] = target: Calmodulin-1 (Homo sapiens) (UniProt P0DP23); assay: small molecules binding Ca-loaded calmodulin-1 – biochemical, small-molecule microarray, Cy5-labelled CALM1, plus calcium, artefact control for SMM control-protein annotation, profiling panel (AID 1112); conditions: Cy5-CALM1 binding fluorescence, higher = more signal;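 also: score merges spot fluorescence with signal to noise from triplicate slides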
# [16] = probe aWnt5a binding to arrayed compounds – biochemical, biotinylated probe, 635/667 nm fluorescence, primary screen (AID 1113); conditions: small-molecule microarray, higher = more signal;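 also: score merges 667 nm fluorescence intensity with signal-to-noise per printed feature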
# [17] = probe aShh binding to arrayed compounds – biochemical, biotinylated probe, 635/667 nm fluorescence, primary screen (AID 1114); conditions: small-molecule microarray, higher = more signal;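 also: probe is biotin-labelled aShh protein from a stem cell growth factor screen; measures binding of labelled protein to compounds printed on the slide; score merges feature fluorescence at 667 nm with signal-to-noise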
# [18] = probe aNog binding to arrayed compounds – biochemical, biotinylated probe, 635/667 nm fluorescence, primary screen (AID 1115); conditions: small-molecule microarray, higher = more signal;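 also: probe is biotinylated aNog protein used at 0.15 µg/mL for 1 h at 4 C; z-score combines 667 nm fluorescence of each spot with its signal to noise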
# [19] = target: Torsin-1A-interacting protein 1 (Homo sapiens) (UniProt Q5JTV8); assay: compound microarray binding of lysate hLAP1 – cell lysate, small-molecule microarray, COS7 lysate, 635/667 nm fluorescence, primary screen (AID 1116); conditions: 635 nm fluorescence, higher = more signal
# Torsin-1A-interacting protein 1 (Homo sapiens), sequence (Q5JTV8 whole entry, looked up): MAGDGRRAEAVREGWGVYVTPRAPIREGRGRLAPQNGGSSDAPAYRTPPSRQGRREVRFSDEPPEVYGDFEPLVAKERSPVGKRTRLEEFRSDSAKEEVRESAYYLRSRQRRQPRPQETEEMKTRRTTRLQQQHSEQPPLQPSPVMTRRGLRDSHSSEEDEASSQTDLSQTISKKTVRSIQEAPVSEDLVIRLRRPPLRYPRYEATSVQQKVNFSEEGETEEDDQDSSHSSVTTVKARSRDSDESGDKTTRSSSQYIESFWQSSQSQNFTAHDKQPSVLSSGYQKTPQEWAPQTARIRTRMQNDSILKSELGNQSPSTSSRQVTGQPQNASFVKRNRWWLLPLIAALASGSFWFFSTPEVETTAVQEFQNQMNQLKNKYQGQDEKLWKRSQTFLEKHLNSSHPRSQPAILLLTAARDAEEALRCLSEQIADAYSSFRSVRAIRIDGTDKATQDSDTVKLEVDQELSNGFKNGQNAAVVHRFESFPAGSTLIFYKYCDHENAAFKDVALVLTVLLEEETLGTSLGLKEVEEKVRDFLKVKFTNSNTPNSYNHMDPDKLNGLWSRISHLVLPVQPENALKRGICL
# [20] = target: Alpha-bungarotoxin (Bungarus multicinctus) (UniProt P60615); assay: compounds binding labelled alpha-BTX control protein – biochemical, small-molecule microarray, Alexa647 label, 635/667 nm fluorescence, artefact control for SMM control protein annotation, profiling panel (AID 1117); conditions: alpha-BTX-A647 binding fluorescence, higher = more signal
# Alpha-bungarotoxin (Bungarus multicinctus), sequence (P60615 whole entry, looked up): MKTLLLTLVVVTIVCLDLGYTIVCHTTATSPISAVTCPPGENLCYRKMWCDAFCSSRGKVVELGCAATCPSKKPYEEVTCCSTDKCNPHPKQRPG
SMILES,composite z-score [1],composite z-score [2],composite z-score [3],z-score [4],composite z-score [5],composite z-score [6],composite z-score [7],composite z-score [8],composite z-score [9],composite z-score [10],composite z-score [11],z-score [12],composite z-score [13],composite z-score [14],composite z-score [15],composite z-score [16],composite z-score [17],composite z-score [18],composite z-score [19],composite z-score [20]
C=C[C@@H](O)[C@H]1CC(c2ccccc2)=NO1,1.46,-0.187,0.0537,0.147 (inactive),0.0244,-0.408,0.449,0.046,0.271,0.614,-0.893,0.479,0.277,-0.358,-0.711,-0.208,0.167,-0.0524,0.0222,-0.0532
C=C(C(=O)CC[C@H](OC(=O)c1cccnc1)c1ccc(OCCO)cc1)C(C)C,1.56,-0.175,-0.049,1.77 (inactive),1.34,-0.0404,0.0365,0.721,-0.17,0.958,1.33,-3.29,0.242,0.098,-1.01,-0.0704,-0.142,-0.196,1.68,1.11
CCCNC(=O)[C@@H]1c2ccccc2C(=O)N(CC23CC4CC(CC(C4)C2)C3)[C@H]1c1ccc(CO)cc1,1.6,0.831,0.718,-0.254 (inactive),1.12,1.15,0.457,1.23,1.11,0.425,0.772,-1.15,1.03,0.992,0.489,0.189,0.265,0.697,0.986,0.88
[N-]=[N+]=NCc1ccccc1[C@H]1OC(c2ccc(OCCCO)cc2)=N[C@@]1(Cc1ccccc1N=[N+]=[N-])C(=O)NCCN1CCOCC1,0.879,0.901,1.15,-0.44 (inactive),1.26,1.3,0.558,1.32,0.136,0.511,1.05,-2.34,0.528,1.19,0.305,0.16,0.432,2.06,1.79,1.45
CN(C)CCCC[C@@H]1NC(=O)[C@H]2C[C@@H](C(=O)NCCCCCCNC(=O)CS)[C@@H](c3ccc(O)cc3)N2C1=O,1.74,-0.172,0.314,-0.296 (inactive),-0.31,-0.323,0.0264,1.27,-0.17,0.947,1.3,0.344,-0.603,-0.445,-0.107,-0.221,0.194,-0.541,2.53,-0.945
CN(C)C(=O)[C@@]1(CCC(=O)OC(C)(C)C)N=C(c2ccc(OCCCO)cc2)O[C@H]1c1ccccc1N=[N+]=[N-],1.33,0.813,0.837,0.101 (inactive),1.46,0.253,0.334,1.4,0.648,0.707,1.54,1.58,0.494,1.61,0.727,0.0839,0.246,0.948,2.15,2.63
C[C@@H]1ON(c2ccccc2)[C@H](c2ccccc2)[C@H]1C(=O)N1C(=O)OC[C@H]1Cc1ccccc1,0.342,-0.327,-0.503,-0.34 (inactive),0.423,0.149,0.569,0.697,0.471,0.106,1.06,-0.782,0.567,-0.137,-0.542,0.765,-0.304,-0.282,0.28,0.327
[N-]=[N+]=Nc1ccccc1[C@H]1OC(c2ccc(OCCCO)cc2)=N[C@@]1(Cc1ccccc1)C(=O)NCc1ccccc1,0.427,0.243,0.712,-1.72 (inactive),0.776,1.12,-0.0565,0.643,0.865,0.774,1.4,-3.14,0.364,0.503,-0.171,-0.0492,0.0723,-0.261,0.832,0.421
CC(C)c1ccc(NN2C(C(O)c3ccccn3)C=CC3C(=O)N(c4ccccc4)C(=O)C32)cc1 (stereo not given),1.52,0.753,0.105,-0.684 (inactive),1.53,1.31,0.69,1.33,0.454,-0.75,1.51,-0.112,0.581,1.11,0.214,0.145,0.04,1.7,1.34,0.964
COc1ccc([Si](C)(C)[C@@H]2[C@@H](CC(=O)N3Cc4ccccc4C[C@H]3CO)O[C@]3(C(=O)N(Cc4cccc(N5CCCCC5=O)c4)c4ccccc43)[C@H]2C)cc1,0.856,-0.154,-0.222,-1.46 (inactive),0.689,1.2,0.968,1.33,1.17,0.435,1.09,-3.47,0.709,0.836,-0.219,-0.0585,0.0557,0.228,1.11,1.9
COc1cc(C(O)C2C=CC3C(=O)N(C)C(=O)C3N2NC(=O)OC(C)(C)C)cc(OC)c1OC (stereo not given),1.27,1.2,0.739,1.21 (inactive),0.447,0.833,0.189,0.234,-0.076,0.442,0.968,-0.639,0.0493,1.34,0.12,0.343,0.848,1.6,0.102,0.312
